Measurements as given in PubChem BioAssay AID2641 (National Center for Advancing Translational Sciences (NCATS), 2010).
Several values for one entry are separate records, joined by “and”; a condition that tells them apart may be missing. Equal values may be shown once. Activity calls are given as the source filed them. No rule for the calls is given here.

biological target: Lysosomal alpha-glucosidase (Homo sapiens) (UniProt P10253); experiment: qHTS Assay for Inhibitors of Human alpha-Glucosidase as a Potential Chaperone Treatment of Pompe Disease: Stabilizers of Alpha-Glucosidase Under Thermal Denaturation Conditions; conditions: Recombinant GAA thermal denaturation, residual activity over time, active compounds read high; at 0.31 µM unless noted
Text: NIH Chemical Genomics Center [NCGC]
NIH Molecular Libraries Probe Production centers Network [MLPCN]
Assay Submitter (PI): Wei Zheng
Alpha-glucosidase is responsible for hydrolysis of terminal, non-reducing 1,4-linked alpha-D-glucose residues with release of alpha-D-glucose. It is a lysosomal hydrolase that is required for the degradation of a small percentage (1-3%) of cellular glycogen in human. Deficiency of this enzyme results in glycogen-storage disease type II (GSDII), also referred to as Pompe disease, an autosomal recessive disorder. Structurally normal glycogen is accumulated in lysosomes and cytoplasm in affected patients, primarily in muscle tissues. Excessive glycogen storage within lysosomes may interrupt normal functioning of other organelles and leads to cellular injury. In turn, this leads to enlargement and dysfunction of the entire organ involved (eg, cardiomyopathy and muscle weakness).
It has reported that the improper folding and trafficking of alpha-glucosidase resulting from the genetic mutations may account for a significant number of Pompe patients. […] We optimized this alpha-glucosidase assay in 1536-well plate format for identifying the novel small molecule inhibitors with the structures other than the sugar analogs in order to develop the new pharmacological chaperones.
This assay involves heating purified alpha-glucosidase (Myozyme) in the presence of inhibitors to observe potential stabilization of the enzyme. This binding assay is an indirect measure of chaperone activity, as stabilization may imply proper folding and trafficking of the enzyme to its functional site. Alpha-glucosidase was pre-incubated with only DMSO or 50x IC50 of compound before being exposed to 68 °C heat inactivation. The heating was measured over time, and it was observed that untreated alpha-glucosidase lost more of its activity over time than enzyme treated with compounds.
Temperature Denature Protocol for alpha-Glucosidase
Assay buffer: 50 mM citric acid (titrated with potassium phosphate to pH 5.0), 0.01% Tween-20
1. Prepare 80X solution alpha-glucosidase solution (3.2 nM*80=[…]) in assay buffer.
2. Divide solution into separate 1.5 ml tubes.
3. For each compound, add 50X IC50:
50x IC50 1-DNJ […]
50x IC50 of the […]
4. Incubate 10 min RT after compound addition.
5. Distribute 10 ul from each tube into PCR tubes.
6. Time course of heating: Heat solutions at 68C for 60 min, taking a set of tubes out at 10, 20, 30, 45, and 60 min, while keeping one set on ice whole time.
7. After heating, take out tubes and place on ice for a minimum of 5 min.
8. Transfer 10 ul solution to 790 ul (1:80 dilution) buffer in 1.5 ml tube.
9. Vortex and take three 20 ul aliquots and put in 384 plate.
10. Add 20 ul substrate solution to each well (100 uM 4-methylumbelliferyl alpha-D-glucopyranoside).
12. Add 25 ul stop solution (1 M NaOH, 1 M glycine pH 10).
13. Detect the assay plate in a ViewLux plate reader (PerkinElmer) with Ex=365 nm and Em=440nm.

Residual activity vs control after 60 min heating, active:
CC(=O)c1ccc(N2CCN(S(=O)(=O)c3ccc4c(c3)CC(=O)N4)CC2)cc1 909% and 724% and 584%, O=C1Cc2cc(S(=O)(=O)N3CCN(c4ccc([N+](=O)[O-])cc4)CC3)ccc2N1 464%, O=Cc1ccc(N2CCN(S(=O)(=O)c3ccc4c(c3)CC(=O)N4)CC2)cc1 299%, O=C1Cc2cc(S(=O)(=O)N3CCN(c4ccc(C(=O)O)cc4)CC3)ccc2N1 302%, N#Cc1ccc(N2CCN(S(=O)(=O)c3ccc4c(c3)CC(=O)N4)CC2)cc1 480%, O=C1Cc2cc(S(=O)(=O)N3CCN(c4ccc(O)cc4)CC3)ccc2N1 170%, CC(=O)c1ccc(N2CCN(S(=O)(=O)c3cc4c(cc3Cl)NC(=O)C4)CC2)cc1 675%, OCC1NCC(O)C(O)C1O (stereo not drawn) 421% [at 0.016 µM]
